Source: PubChem BioAssay (National Center for Advancing Translational Sciences (NCATS))
Most compounds without a hit are left out; they make up all but 12% or so of the library.
AmpC detergent: inhibitors of E. coli AmpC beta-lactamase with detergent; P00811; AmpC hydrolysis of nitrocefin, absorbance 480 nm, 0.01% Triton; Potency, µM (top dose mostly 114 µM), for the others: at the top dose activity change, negative = inhibition, usual class: inhibitors; 0.041% of 370,000 active;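 also: 0% = no-compound wells and -100% = no-enzyme wells; nearly all actives have a fitted effect of over 25% in size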
Target sequence (P00811 whole entry, looked up): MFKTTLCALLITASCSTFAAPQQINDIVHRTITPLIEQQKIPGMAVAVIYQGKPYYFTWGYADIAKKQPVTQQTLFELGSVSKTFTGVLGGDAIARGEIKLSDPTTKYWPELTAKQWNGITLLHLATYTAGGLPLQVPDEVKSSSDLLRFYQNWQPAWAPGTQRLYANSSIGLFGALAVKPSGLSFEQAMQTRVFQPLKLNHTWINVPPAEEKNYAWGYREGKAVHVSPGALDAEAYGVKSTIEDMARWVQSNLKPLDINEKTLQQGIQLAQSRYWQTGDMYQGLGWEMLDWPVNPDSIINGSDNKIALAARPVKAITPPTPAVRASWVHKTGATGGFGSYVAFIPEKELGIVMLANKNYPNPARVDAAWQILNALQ
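20 mM phosphate pH 7.0 + 0.01% (detergent screen) or 0.0001% Triton X-100; 5.3 nM AmpC reagent; cpd preinc 15 min RT; nitrocefin (800 uM stock) to start; A480 q20 s × 4 min; Activity was normalised to no-enzyme and no-compound control wells.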
Sm TGR inh: S. mansoni TGR enzyme inhibition. Q962Y6. purified TGR, DTNB reduction, TNB absorbance 405 nm. Potency, µM (doses to about 114 µM), without a hit: top-dose activity change, negative = inhibition, actives largely listed as inhibitors. 3% of 360,000 active. AID 485364; also: % is scaled to controls: 0 for no effect and ±100 for the full control effect; nearly all actives have a fitted effect of over 60% in size
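Kinetic colorimetric format: TGR-catalysed, NADPH-driven DTNB reduction monitored via TNB absorbance. Enzyme dispensed at 20 nM; compound exposure 15 min at room temperature before reaction start.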
AmpC inh no detg: inhibitors of E. coli AmpC beta-lactamase without detergent; P00811; AmpC nitrocefin hydrolysis, absorbance 480 nm, 0.0001% Triton; Potency, µM (doses to about 57.1 µM), inactives show top-dose activity change, negative = inhibition, usual class: inhibitors; 0.52% of 330,000 active;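 also: plate controls were no compound for no effect and no enzyme for full effect; nearly all actives have a fitted effect of over 20% in size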
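AmpC (5.3 nM in the dispensed reagent) in 20 mM phosphate pH 7.0 with 0.01% (detergent screen) or 0.0001% Triton X-100 was preincubated with compounds for 15 min at room temperature. Nitrocefin was then added from an 800 uM solution, and hydrolysis was followed at 480 nm.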
SARS PLpro yeast: SARS-CoV PLP inhibition in yeast. S. cerevisiae expressing SARS-CoV PLpro, growth rescue. Potency, µM (doses to about 32.9 µM), inactives show at the top dose activity, positive = growth rescue, hits mostly activators. 0.19% of 330,000 active. AID 485353; calls by dose curve; also: 0% is about no effect; nearly all actives have a fitted effect of over 55% in size
Pf growth 96h: P. falciparum growth inhibition at 96 hour, primary screen for plastid delayed-death inhibitors. P. falciparum luciferase reporter growth, 96 h. Potency, µM (highest dose often 28.7 µM), inactives show at the top dose activity change, negative = inhibition, most hits filed as inhibitors. 6.9% of 320,000 active; also: % is scaled to controls: 0 for no effect and ±100 for the full control effect
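Cell-based qHTS: luciferase-tagged P. falciparum in erythrocytes (2% hematocrit, 0.05% parasitemia final) incubated with compounds for 96 hours, 37 C, 5% CO2; luciferase detection reagent then added and luminescence measured.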
Pf growth 48h: P. falciparum growth inhibition at 48 hours (one generation); P. falciparum luciferase growth in erythrocytes, 48 h; Potency, µM (top dose mostly 28.7 µM), for the others: at the top dose activity change, negative = inhibition, most hits filed as inhibitors; 5.9% of 310,000 active; also: % is scaled to controls: 0 for no effect and ±100 for the full control effect
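First compound was added to culture medium, then infected red cells at 0.1% parasitemia and 2% hematocrit (final). After incubation at 37 C under 5% CO2, luciferase detection reagent was dispensed and light output recorded.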
* hit, by the source's call; ? = inconclusive; nt = no result given; [ ] = remark or other dose. Unless noted, calls follow the shape of the dose curve; as a rule, active = well fitted curve in the direction sought with a large enough effect; inconclusive = small, poorly fitted or top-dose-only effect, or another doubt; inactive = no such curve, though single readings can be large; an effect the other way counts as inactive or inconclusive. Potency is read from the fitted curve at half-maximal effect.

SMILES	AmpC detergent	Sm TGR inh	AmpC inh no detg	SARS PLpro yeast	Pf growth 96h	Pf growth 48h
Cc1ccc(S(=O)(=O)N2CCCCC2)cc1NC(=O)CNc1ccccc1N1CCCC1=O	-4%	-4%	142%	-2%	?	13µM*
Cc1ccc(S(=O)(=O)Nc2ccc(N3CCOCC3)cc2)cc1C	0%	-11%	-30%	-1%	18%	26%
Cc1ccccc1OCCCSc1nc2ccccc2[nH]1	-5%	0%	-27%	-109%	10µM*	7%
S=C(NC1CCCCC1)NN(c1ccccc1)c1ccccc1	-13%	2%	-17%	-31%	2.9µM*	12µM*
O=C(N/N=C/C(Br)=C\c1ccccc1)c1cccs1	-5%	-18%	-45%	-3%	3.7µM*	?
O=C(c1ccco1)N(Cc1ccccc1)Cc1ccccn1	1%	nt	25%	0%	11%	12%
Cc1ccc(NC(=O)CN2CCSc3ccc(S(=O)(=O)N4CCCC4)cc32)cc1C	28%	9%	nt	nt	nt	nt
CCOC(=O)C1=C(COC(=O)/C=C/c2ccc(C)o2)NC(=O)NC1C (stereo not given)	-7%	22µM*	-4%	-3%	?	?
CCc1nc2nc(C)c(NS(=O)(=O)c3ccc(Cl)cc3)c(=O)n2[nH]1	-2%	-6%	-14%	0%	9%	42%
CC1CCCC(NC(=O)CCCn2c(=S)[nH]c3ccccc3c2=O)C1C (stereo not given)	-3%	0%	-42%	0%	?	?
COc1ccc(Cn2nnnc2C(c2ccccc2)N2CCN(C3CCCC3)CC2)cc1 (stereo not given)	?	2%	82%	11%	16%	?
C/C(=N\OCC(=O)Nc1ccccc1C(C)(C)C)c1ccc2c(c1)OCCO2	1%	0%	-13%	2%	?	9.3µM*
O=C(N/N=C/c1ccc(N2CCCCC2)o1)c1ccccc1	-1%	7.9µM*	-39%	-9%	?	?
O=C(NCc1ccccc1Br)c1cnc2sc(N3CCCCCC3)nn2c1=O	11%	3%	nt	nt	nt	nt
O=C(Nc1ccc(Br)cc1F)c1ncoc1-c1ccco1	2%	-15%	nt	nt	nt	nt
C[C@H]1CCCC(=O)CCC/C=C/c2cc(O)cc(O)c2C(=O)O1	0%	0%	-29%	-24%	13µM*	nt
O=c1cc(C(F)(F)F)[nH]c2ccccc12	1%	8%	-7%	-1%	?	-2%
Cc1ccc2nc(SCc3nc(-c4ccccc4C)no3)[nH]c2c1	5%	1%	nt	nt	nt	nt
CC1=Nc2ccccc2/C1=C\c1sc(Nc2ccc(C)cc2)nc1O	?	-1%	10%	-26%	6.6µM*	?
O=C(c1ccc(S(=O)(=O)N2CCCCCC2)cc1)N1CCN(c2ccccn2)CC1	0%	-2%	40%	-3%	nt	13µM*
Cc1ccc(N)cc1O	0%	6.3µM*	-20%	-2%	?	?
Cc1ccc(CN=c2c([N+](=O)[O-])nn(-c3ccc(Cl)cc3)n2O)cc1	-13%	-16%	-28%	-1%	3.3µM*	75%
COc1ccc(Cl)cc1NC(=O)Cn1nc(C(F)(F)F)c2c1CCCC2	19%	1%	nt	nt	nt	nt
CCCOc1cccc(C2c3c(oc4ccccc4c3=O)C(=O)N2c2nncs2)c1 (stereo not given)	23%	3%	nt	nt	nt	nt
Cc1ccc(NC(=O)COC(=O)c2ccc(S(=O)(=O)N3CCCC3)cc2)cc1	?	1%	-7%	1%	32%	28%
SMILES	AmpC detergent	Sm TGR inh	AmpC inh no detg	SARS PLpro yeast	Pf growth 96h	Pf growth 48h
COc1ccc(OC)c(CC(=O)Nc2cc(S(=O)(=O)N3CCCCC3)ccc2C)c1	5%	-1%	-2%	0%	?	?
CCOC(=O)CNC(=O)CSc1ccc2nnc(-c3ccc(F)cc3)n2n1	?	-2%	-15%	0%	?	-23%
C=CCn1c(=N)n(CC(=O)OC)c2ccccc21	-11%	3%	-6%	-1%	12µM*	53%
CC(=O)c1cccc(NC(=O)Cn2c(=O)oc3cc(S(=O)(=O)NC4CCCC4)ccc32)c1	2%	7%	nt	nt	nt	nt
COc1ccc(S(=O)(=O)N2CCC(CN3C(=O)c4cccc5cccc(c45)C3=O)CC2)cc1	-7%	-9%	-29%	11%	1.5µM*	?
Cc1cc(Oc2ccc(=O)n(C)n2)nc(Oc2ccc(=O)n(C)n2)n1	-13%	10%	-13%	-3%	10µM*	5%
Cc1ccc(-n2cccc2/C=C2\C(=N)N3N=C(C(C)C)SC3=NC2=O)cc1	?	7%	16µM*	-1%	17%	?
CC1(C)Cc2c(sc3c2c(=N)n(Cc2ccco2)c(=O)n3CC(=O)Nc2ccc(Cl)cc2)CO1	-13%	38%	10%	-1%	?	?
CCS(=O)(=O)n1nc(-c2ccccc2)cc1N	-6%	2%	-18%	6%	1.3µM*	nt
C=CCn1c(C)cc(/C([O-])=C(/C(=S)Nc2ccc(OC(F)F)cc2)[n+]2ccc(N(C)C)cc2)c1C	-7%	-10%	2%[2.29 µM]	0%	3.7µM*	?
CC(OC(=O)c1oc2ccccc2c1COc1ccccc1)C(=O)NC(N)=O (stereo not given)	-3%	-3%	-18%	4%	15%	-13%
CN1C[C@@H]2C(c3ccc(Cl)nc3)C3(c4ccccc4)CC2(C3)[C@H]1c1ccccc1 (stereo not given in full)	0%	?	101%	2%	13µM*	9.3µM*
c1ccc(OCCOCCSc2ncccn2)cc1	3%	4%	-11%	4%	-11%	54%
COc1ccc(NC(=O)C2CCN(c3nc(C)nc4c3CCC4)CC2)cc1	-3%	4%	-1%	-28%	-16%	4%
NNC(=O)CCn1c2ccccc2c2ccccc21	5%	8%	-18%	0%	?	14%
CCN1C(=O)C(CC(=O)Nc2ccc(F)cc2)N(Cc2cccs2)C1=S (stereo not given)	6%	nt	9%	0%	0%	10µM*
[O-]/C(=C(\C(=S)NCc1ccco1)[n+]1ccccc1)c1ccccc1Br	-1%	25µM*	-16%	-2%	?	-6%
Cc1cccc(N2CCN(C(=O)C3CCN(S(=O)(=O)c4c(C)noc4/C=C/c4ccccc4F)CC3)CC2C)c1 (stereo not given)	17%	2%	nt	nt	nt	nt
Cc1ccccc1OCc1nc2ccccc2c(=O)n1NC(=O)c1ccco1	?	-2%	-19%	-18%	-24%	?
CCN(CC)CCN1C(=O)c2ccccc2NC1c1cccc(F)c1 (stereo not given)	?	-31%	-17%	0%	nt	?
O=C(CN1C(=O)C2(SCC(=O)N2c2cccc(F)c2)c2ccccc21)NCCc1ccccc1 (stereo not given)	1%	-3%	nt	nt	nt	nt
